Screening data as filed in PubChem.
Rv3671c protease – inhibits the M. tuberculosis serine protease Rv3671c | inhibition, % at 5.96 µM | hit rate 0.048% among 320,000; in the data active = inhibition above about 38%;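 also: extracellular domain of Rv3671c used as enzyme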
FadD28 binding – blocks FadD28 binding to the bisubstrate probe; fluorescence polarization; inhibition, % at 12.5 µM; hit rate 0.22% among 360,000; in the data active = inhibition above about 8.5%, passing the limit was not always enough
PrP UTR inh – suppresses PrP 5' UTR mRNA reporter expression; cell-based PrP 5' UTR mRNA reporter, plate reader; inhibition, % (test concentration not listed); hit rate 0.35% among 340,000; in the data active = inhibition above about 52%
UGM FP inh – Mtb UDP-galactopyranose mutase inhibition; P9WIQ1; purified UGM, fluorescence polarization probe displacement; inhibition, % at 10 µM; hit rate 0.06% among 320,000; in the data active = inhibition above about 10%, passing the limit was not always enough
Target sequence (P9WIQ1 whole entry, looked up): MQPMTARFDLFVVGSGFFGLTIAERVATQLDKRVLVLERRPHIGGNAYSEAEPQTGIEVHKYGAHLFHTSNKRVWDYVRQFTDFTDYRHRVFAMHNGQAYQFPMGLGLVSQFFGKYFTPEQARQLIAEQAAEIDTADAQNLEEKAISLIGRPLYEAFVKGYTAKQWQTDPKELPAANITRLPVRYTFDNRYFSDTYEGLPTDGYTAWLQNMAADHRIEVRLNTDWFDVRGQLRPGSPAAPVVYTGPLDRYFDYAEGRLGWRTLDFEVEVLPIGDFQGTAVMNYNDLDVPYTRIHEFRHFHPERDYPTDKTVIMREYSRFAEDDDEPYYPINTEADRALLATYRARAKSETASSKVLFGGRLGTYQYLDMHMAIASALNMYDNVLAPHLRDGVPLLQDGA
BJeLR lethal – kills HRASV12-expressing BJeLR cells. BJeLR (HRASV12) viability, CellTiter-Glo ATP luminescence, 48 h. inhibition, % (concentration not given with the values). hit rate 0.17% among 300,000; in the data active = inhibition above about 50%
RecA intein inh – inhibitors of M. tuberculosis RecA intein splicing; P9WHJ3; hit rate 0.75% among 290,000; inhibition, % (concentration not given with the values); cell-free RecA intein splicing, fluorescence; in the data active = inhibition above about 30%
GFP chromo cs – counter-screen GFP chromophore formation inhibition; shares compounds with RecA intein inh; cell-free GFP chromophore formation, fluorescence; EC50, µM; hit rate 83% among 2,100; AID 434968; call rule not given here
Of the large screens only hits and unclear results are named; the others gave an inactive call (follow-up assays come after a bar, where shown). This is a sample that favours compounds with a hit; in the whole collection about 1.3% have one here.

COCC(=O)Nc1c(C(=O)Nc2ccccc2OC)oc2ccccc12	none
Cn1c(NCCOc2ccccc2Cl)nc2cc(-c3ccc(F)cc3)sc2c1=O	none (no result: Rv3671c protease, PrP UTR inh, UGM FP inh, BJeLR lethal, RecA intein inh)
CC(=O)Nc1ccccc1NC(=O)C/C(C)=N/NC(=O)c1ccncc1	none
CCCCCC(=O)Cc1cc(O)cc2c1C(=O)Oc1cc(O)c(C(=O)O)c(CCCCC)c1O2	RecA intein inh 66.3 (no result: FadD28 binding, PrP UTR inh) | GFP chromo cs 7.25
CC(=O)Nc1ccc(S(=O)(=O)NC2=C(N3CCN(c4ccc(F)cc4)CC3)C(=O)c3ccccc3C2=O)cc1	FadD28 binding inconclusive, RecA intein inh 45.3 | GFP chromo cs 25.7
COc1ccc(CC(Cc2ccc(OC)c(OC)c2)NC=O)cc1OC	none (no result: Rv3671c protease, PrP UTR inh, UGM FP inh, BJeLR lethal, RecA intein inh)
CC(=O)Nc1ccc(S(=O)(=O)NC(C)C(=O)OCC(=O)Nc2ccc(F)cc2Cl)cc1 (configuration not stated)	none (no result: Rv3671c protease, PrP UTR inh, UGM FP inh, BJeLR lethal, RecA intein inh)
[O-][N+]1=c2ccc(Nc3ccccc3)cc2=NC12CCCCC2	RecA intein inh 80 | GFP chromo cs 11
Cc1cc(C)c(C)c(S(=O)(=O)N2CCNC(=O)C2)c1C	none (no result: Rv3671c protease, PrP UTR inh, UGM FP inh, BJeLR lethal, RecA intein inh)
COCc1[nH]nc2c1C(c1sccc1C)C(C#N)=C(N)O2 (configuration not stated)	none
CC1CCN(S(=O)(=O)c2ccc(NC(=O)c3ccncc3)cc2)CC1	none
Cc1ccc(NC2=CC(=O)C(=O)c3ccccc32)cc1	RecA intein inh 53.7 | GFP chromo cs 1.17
O=[N+]([O-])c1c(Nc2ccccc2O)cc(Cl)c2nonc12	RecA intein inh 96.2 (no result: Rv3671c protease) | GFP chromo cs 1.47
CSc1ccc(C(c2c(C)[nH][nH]c2=O)c2c(C)[nH][nH]c2=O)cc1	RecA intein inh 98 | GFP chromo cs 0.57
CCOC(=O)C(C#N)C(c1cccnc1)c1c(C)[nH][nH]c1=O (configuration not stated)	RecA intein inh 78.2 | GFP chromo cs 11.5
O=C(O)CCCCCCCCCCP(=O)(c1ccccc1)c1ccccc1	none
CC(NC(=O)/C(C#N)=C/c1ccc([N+](=O)[O-])o1)c1ccccc1 (configuration not stated)	RecA intein inh 47 | GFP chromo cs inactive
Cc1ccc(NC(=O)c2nc(S(=O)(=O)Cc3ccccc3C)ncc2Cl)cc1C	RecA intein inh 39 | GFP chromo cs 1.3
CC(=O)NC1=NN(c2ccccc2)C(=O)C1	RecA intein inh 82 | GFP chromo cs 36
CC12CC[C@H]3[C@@H](CCC4(O)C[C@H](O)CCC34/C=N/NC(=O)c3ccc(O)cc3)C1(O)CCC2C1=CC(=O)OC1 (some centres not stated)	none (no result: PrP UTR inh)
Cc1ccc(S(=O)(=O)N2CCN(C(=O)N3CCCC3)CC2)cc1	none
COc1cccc(/C=C2\SC(=S)N(CCCC(=O)N(CCO)c3ccccc3)C2=O)c1	BJeLR lethal 55.1, RecA intein inh 37.4 | GFP chromo cs 31.9
COc1cc(/C=C2\CC/C(=C\c3cc(OC)c(OC)c(OC)c3)C2=O)cc(OC)c1OC	none
CC1CCCN(C(=O)COc2ccc(NC(=O)c3cccs3)cc2)C1 (configuration not stated)	RecA intein inh 44 | GFP chromo cs inactive
COc1ccc(C(C)(O)c2nc(-c3cccc(O)c3)cs2)cc1 (configuration not stated)	none (no result: Rv3671c protease, PrP UTR inh, UGM FP inh, BJeLR lethal, RecA intein inh)
N#CC1(NC(=O)COC(=O)c2cc(O)c3ccccc3c2O)CCCCC1	RecA intein inh 81 | GFP chromo cs 4.8
O=C(O)c1ccccc1NS(=O)(=O)c1ccc(NN=Cc2ccccc2F)c([N+](=O)[O-])c1	none (no result: BJeLR lethal, RecA intein inh)
CC(=O)N1CCC2(CC1)C(C#N)=C(N)Oc1c2sc2nc(C)cc(C)c12	none
CC(CCc1ccccc1)NC(=O)COC(=O)c1cc(NS(=O)(=O)c2ccc(Cl)c([N+](=O)[O-])c2)ccc1O (configuration not stated)	RecA intein inh 37.5 | GFP chromo cs inactive
COC(=O)c1ccc(NC(=O)c2nc(S(=O)(=O)Cc3cccc(C)c3)ncc2Cl)cc1	RecA intein inh 73 | GFP chromo cs 0.57
O=C(Cn1cc(COc2ccc(Br)cc2[N+](=O)[O-])nn1)c1ccc(O)cc1	none (no result: Rv3671c protease, UGM FP inh, BJeLR lethal, RecA intein inh)
CC(OC(=O)c1cc(O)c2ccccc2c1O)C(=O)Nc1ccc(C(N)=O)cc1 (configuration not stated)	RecA intein inh 73 | GFP chromo cs 5.2
O=C(CN1C(=O)/C(=C2/SC(=S)N(CCS(=O)(=O)O)C2=O)c2ccccc21)Nc1cccc(C(F)(F)F)c1	none (no result: BJeLR lethal, RecA intein inh)
N#C/C(=C\c1c(Cl)cccc1Cl)c1nn(-c2ccccc2)c(-n2cccc2)c1C#N	none
CCOC(=O)C1(C)CCN1C(=O)c1cccc(Cl)c1 (configuration not stated)	none (no result: Rv3671c protease, PrP UTR inh, UGM FP inh, BJeLR lethal, RecA intein inh)
CCN1C(=O)[C@H]2[C@H]3CN=C(SCC4CC4)N3[C@@](CC)(C(=O)OC)[C@H]2C1=O	none (no result: Rv3671c protease, UGM FP inh, BJeLR lethal, RecA intein inh)
O=c1c(Br)ccc(Br)cc1Br	none (no result: Rv3671c protease, UGM FP inh, BJeLR lethal, RecA intein inh)
Cc1cccc(OCc2n[nH]c(=S)o2)c1C	none (no result: RecA intein inh)
O=C(COC(=O)CCC(=O)c1cccs1)Nc1ccccc1C(F)(F)F	none (no result: BJeLR lethal, RecA intein inh)
Cc1cccc(Oc2ccc(N)cc2)c1	none
Cc1cccc(NC(=O)COc2cccc3c2CCNC3=O)c1	none (no result: Rv3671c protease, PrP UTR inh, UGM FP inh, BJeLR lethal, RecA intein inh)
CCNc1nc2c(c(=O)n(C)c(=O)n2C)n1CCCc1ccccc1	none (no result: RecA intein inh)
O=C(CNC(=O)c1ccco1)Nc1ccc(N2CCCCCC2)cc1	none (no result: BJeLR lethal, RecA intein inh)
CCOc1ccccc1CNc1ccc(O)cc1	RecA intein inh 82 (no result: Rv3671c protease, UGM FP inh) | GFP chromo cs 23
COc1ccccc1CN1CCSCC1	RecA intein inh 32.6 | GFP chromo cs 25.1
O=C(Nc1ccccc1Cl)c1cc(C2CCCN(S(=O)(=O)c3cccs3)C2)on1 (configuration not stated)	none (no result: Rv3671c protease, PrP UTR inh, UGM FP inh, BJeLR lethal, RecA intein inh)
CCCCCc1cc(=O)oc2c(C(CCN3CCCCC3)c3ccc(OC)cc3)c(OC)cc(OC)c12 (configuration not stated)	none
COCCN(C(=O)CCC(=O)Nc1cc(C)on1)C(C(=O)NC1CCCC1)c1ccccc1C (configuration not stated)	none
O=C(CCl)N1c2ccccc2CCc2ccccc21	RecA intein inh 80 | GFP chromo cs 22
COc1ccc(C(CC(=O)c2ccc(C)cc2)C(C#N)C#N)cc1OC (configuration not stated)	RecA intein inh 54 | GFP chromo cs 30
COc1cc(-c2c(C(C)=O)c(C)nc3c2C(=O)c2ccccc2-3)cc(OC)c1OC	none (no result: Rv3671c protease, UGM FP inh)
O=C(NCc1ccccc1)c1cc(C2CCCN(C(=O)c3ccccc3)C2)on1 (configuration not stated)	none (no result: Rv3671c protease, PrP UTR inh, UGM FP inh, BJeLR lethal, RecA intein inh)
COc1ccc(/C=C2/SC(=S)N(CCCC(=O)Nc3cccc(O)c3)C2=O)cc1	RecA intein inh 38.3 | GFP chromo cs inactive
O=C(CSc1ncnc2c1nnn2-c1ccc(F)cc1)NCC1CCCO1 (configuration not stated)	RecA intein inh 38.3 | GFP chromo cs 8.91
Nc1ccc2cn[nH]c2c1	RecA intein inh 78 | GFP chromo cs 22
